Bioassay records from PubChem BioAssay.
Hits are enriched below; roughly 21% of the tested compounds scored in any of these assays.
HCV inh – HCV inhibition. Huh7.5.1 HCVcc-Cre infection, luciferase reporter, 44 h. Potency, µM (titrated, usually from 41.8 µM), usual class: inhibitors. 340,000 compounds, 3.4% hits
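Reporter virus HCVcc-Cre (~0.5 moi) infects cells exposed to compound; seeding density 1,000 cells/well with 4 h settling beforehand. Luminescence, 15 sec read, taken 44 h post-infection following a 15 min RT substrate incubation.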
AMA1-RON2 inh – disrupts binding of P. falciparum AMA1 to RON2. Potency, µM (series often up to 58.2 µM), usual class: inhibitors. 360,000 compounds, 0.2% hits. AlphaScreen AMA1-biotinylated RON2 peptide binding; note: nearly all actives have a fitted effect of over 45% in size
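AMA1 (3D7) with his tag at 25 nM final met compounds first, then biotinylated RON2 peptide at 25 nM; detection used donor plus acceptor beads, 10 µg/mL apiece, read by AlphaScreen after 30 min at room temperature.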
Pf growth 48h – inhibits P. falciparum growth in the first generation, 48 h; Potency, µM (top dose mostly 28.7 µM), actives largely listed as inhibitors; P. falciparum luciferase growth in erythrocytes, 48 h; 310,000 compounds, 5.9% hits; AID 504832
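Read-out is firefly luciferase luminescence from an integrated reporter in P. falciparum, so falling signal marks reduced parasite growth. Infected erythrocytes were at 2% hematocrit and 0.1% parasitemia (final) in Albumax-supplemented RPMI 1640.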
Shiga inhibitor – inhibitors of Shiga toxin in Vero cells; Vero cells, Shiga toxin protein synthesis inhibition reporter; inhibition, % at 38.7 µM; 290,000 compounds, 9.2% hits; in the data active = inhibition mostly above about 28%, no sharp cut-off; inactive = mostly below about 43%
Pf growth 96h – inhibits malaria parasite growth, 96 h; Potency, µM (top dose mostly 28.7 µM), most hits filed as inhibitors; P. falciparum luciferase reporter growth, 96 h; 320,000 compounds, 6.9% hits
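Two parasite generations (96 h, 37 C, 5% CO2) of compound exposure in infected erythrocytes (0.05% parasitemia, 2% hematocrit). Luciferase-reporter P. falciparum; decreased luminescence indicates inhibited growth, aimed at apicoplast-acting delayed death.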
CHX counter – affects cycloheximide protein synthesis inhibition readout, counter-screen. max response, %. cell reporter, cycloheximide protein synthesis inhibition counterscreen. AID 2314. 300,000 compounds, 12% hits; in the data active = max response mostly above about 13%, no sharp cut-off; inactive = mostly below about 14%; note: read at 38.3 µM for the half of the compounds with a filed dose
Of the large screens only hits and unclear results are named; the others gave an inactive call. Unless noted, calls come from the whole dose curve; as a rule, active = well fitted curve in the direction sought with a large enough effect; inconclusive = small, poorly fitted or top-dose-only effect, or another doubt; inactive = no such curve, though single readings can be large; an effect the other way counts as inactive or inconclusive.

COc1ccccc1N(Cc1ccccc1)S(=O)(=O)c1cccc(C(=O)Nc2ccccn2)c1	HCV inh inconclusive, Pf growth 48h 10µM, Shiga inhibitor 50, Pf growth 96h 9.3µM, CHX counter 25
Cc1cc(C)c2cc(C#N)c(NCCNC(=O)c3ccccn3)nc2c1	none (no result: HCV inh, Pf growth 48h, Shiga inhibitor, Pf growth 96h, CHX counter)
C/C(=C/CCC(C)(O)C1CC[C@@]2(C)[C@@H]3CC=C4[C@@H](CC[C@H](O[C@H]5O[C@@H](CO)[C@H](O)[C@@H](O)[C@@H]5O)C4(C)C)[C@]3(C)C(=O)C[C@]12C)CO[C@@H]1O[C@H](CO)[C@@H](O)[C@H](O)[C@H]1O (some centres undefined)	none (no result: Pf growth 48h, Shiga inhibitor, Pf growth 96h, CHX counter)
CNC(=O)COC(=O)c1cc2c(s1)CCCC2	CHX counter 24
CC1(C(=O)Nc2cccc(C#N)c2)CCN1C(=O)c1ccccc1CCc1ccccc1 (centres undefined)	none (no result: HCV inh, Pf growth 48h, Shiga inhibitor, Pf growth 96h, CHX counter)
CN(C(=O)CN1C(=O)S/C(=C\c2ccc(Cl)cc2)C1=O)C1CCS(=O)(=O)C1 (centres undefined)	none
CC(CCc1ccc(O)cc1)NCCc1ccc(O)c(O)c1 (centres undefined)	HCV inh inconclusive, AMA1-RON2 inh inconclusive, Pf growth 48h inconclusive, Pf growth 96h 1.5µM
CCCCN(C(=O)Cc1cccc(F)c1)c1c(N)n(CCC)c(=O)[nH]c1=O	none
O=S(=O)(c1ccc(F)cc1)N1CC2CCCN2c2ccc(C(F)(F)F)cc21 (centres undefined)	HCV inh inconclusive, Pf growth 48h inconclusive, Pf growth 96h inconclusive
Cc1cc(C)cc(OCC(=O)N/N=C/c2ccc([N+](=O)[O-])o2)c1	HCV inh 11µM, Pf growth 48h 9.3µM
O=C(/C=C/Nc1ccc(Nc2ccccc2)cc1)c1cccs1	AMA1-RON2 inh inconclusive, Shiga inhibitor 103.0, CHX counter 63.2
CCCCc1ccc(/C=C2\C(=O)c3ccccc3C(O)=C2C(=O)OCC)cc1	HCV inh inconclusive, Pf growth 48h inconclusive, Shiga inhibitor 30, Pf growth 96h inconclusive, CHX counter 16 (no result: AMA1-RON2 inh)
O=C(COC(=O)Cc1c(F)cccc1Cl)NC1CCS(=O)(=O)C1 (centres undefined)	none (no result: Shiga inhibitor, CHX counter)
COc1ccc(/C=C2\Oc3cc(OCC(=O)N4CCC[C@H]4CO)ccc3C2=O)c(OC)c1	Pf growth 48h inconclusive, Pf growth 96h inconclusive
Cc1cc(CNC(=O)CC2C(=O)NCCN2Cc2ccc(-c3ccccc3)cc2)nn1C (centres undefined)	Pf growth 96h 9.3µM
CN1C(=O)N(C)C(=O)C2(Cc3cc(N)ccc3N3CCN(c4ccccc4F)CC32)C1=O (centres undefined)	none (no result: HCV inh, AMA1-RON2 inh, Pf growth 48h, Pf growth 96h)
CC(Sc1nnnn1C)C(=O)Nc1cc(S(=O)(=O)N2CCCCC2)ccc1Cl (centres undefined)	Pf growth 48h inconclusive, Pf growth 96h inconclusive (no result: Shiga inhibitor, CHX counter)
C=CCn1c(C(O)c2ccccc2)nc2ccccc21 (centres undefined)	CHX counter 16 (no result: Shiga inhibitor)
Cc1cc(=O)oc2cc(NC(=O)CCC(=O)O)ccc12	none
O=C1CSC(=Nc2ccc(O)cc2)N1c1ccc(O)cc1	Pf growth 48h inconclusive, Pf growth 96h 10µM
CN(C)S(=O)(=O)Oc1cccc(C(=O)Nc2ccccc2Cl)c1	Shiga inhibitor 93, CHX counter 41
O=C(CN1C(=O)NC2(CCc3ccccc32)C1=O)Nc1ccc(Br)cc1F (centres undefined)	HCV inh inconclusive, Pf growth 48h inconclusive (no result: Shiga inhibitor, CHX counter)
NC(=O)Cn1ccc(O)c(Cc2ccc(Cl)cc2Cl)c1=O	none
Cc1ccc(NC(=O)c2ccc(CSc3nnc(C)s3)cc2)cc1	Shiga inhibitor 139.7, CHX counter 54.7
COc1cccc(/C=C/C(=O)c2ccc3c(c2)OCO3)c1OC	none (no result: Shiga inhibitor, CHX counter)
COc1ccc(NC(=O)C/C(C)=N/NC(=O)c2ccccn2)c(OC)c1	Shiga inhibitor 87.9, Pf growth 96h 13.1µM, CHX counter 37.5
O=C(C[C@@H]1C=C[C@H](NC(=O)Cc2ccccn2)[C@@H](CO)O1)NCCc1ccccc1	none (no result: HCV inh, Pf growth 48h, Shiga inhibitor, Pf growth 96h, CHX counter)
CC(=O)N1CCc2cc(NC(=O)C3(C)CCN3Cc3ccc(C(C)C)cc3)ccc21 (centres undefined)	none (no result: HCV inh, Pf growth 48h, Shiga inhibitor, Pf growth 96h, CHX counter)
CCCC(=O)C1=C(O)C(C(=O)OC)C(C)(C)CC1=Nc1ccccc1 (centres undefined)	Pf growth 48h 4.1µM
Clc1ccccc1Nc1nc(-c2cccnc2)cs1	HCV inh inconclusive, Shiga inhibitor 50, CHX counter 41
CCCCNC(=O)C(NC(=O)c1cccnc1)C(=O)c1ccccc1 (centres undefined)	none (no result: HCV inh, Pf growth 48h, Shiga inhibitor, Pf growth 96h, CHX counter)
CN1C(=O)C(=Cc2ccccc2OCc2ccc(Cl)cc2)C(=O)N(C)C1=O	Pf growth 96h 1.04µM
CS(=O)(=O)N(CC(=O)NCc1ccccc1)c1ccc(Cl)cc1	none
Cn1c(CCNC(=O)c2ccco2)nc2cc(NC(=O)NC3CCCCC3)ccc21	none (no result: Pf growth 96h)
Cc1ccc(NC(=O)Nc2cccc(F)c2)nc1	Pf growth 96h inconclusive, CHX counter 26
Cc1nnc(NC(=O)CSc2ccccc2N)s1	Pf growth 96h inconclusive, CHX counter 26
Cc1ccc(N/N=C(\C#N)C(=N)N2CCOCC2)cc1	Shiga inhibitor active, CHX counter 56
Cc1ccc(-c2csc(N3CCN(c4cc5c(cc4Cl)nc(-c4ccncc4)n5CCN4CCCCC4)CC3)n2)cc1	Pf growth 48h inconclusive, Pf growth 96h 3.3µM
Cc1ccc(CSCC(=O)Nc2ccc3c(c2)OCO3)cc1	Shiga inhibitor 57 (no result: Pf growth 48h)
Cc1ccc(C(=O)NNC(=O)c2ccc(S(=O)(=O)N3CCOCC3)cc2)cc1	none
O=C(CN1CCN(CC(=O)c2ccc(Cl)cc2)CC1)c1ccc(Cl)cc1	none (no result: Pf growth 48h, Shiga inhibitor, Pf growth 96h, CHX counter)
CCCc1cc2c(=O)c(-c3cscn3)c(C(=O)OCC)oc2cc1O	none
Cc1ccc2nc(NC(=O)c3ccccc3F)sc2c1	HCV inh inconclusive, Shiga inhibitor 83, Pf growth 96h inconclusive, CHX counter 39
O=S(=O)(c1ccc(NC(=S)N/N=C/c2ccc(O)c(O)c2)cc1)N1CCOCC1	Pf growth 48h 14.7µM, Pf growth 96h 13.1µM
Cc1[nH]n(C(N)=S)c(=O)c1N=Nc1cc(C(F)(F)F)ccc1Cl	Pf growth 96h inconclusive
Cc1cc(NC(=O)CSc2nnc(COc3cccc(C)c3C)n2Cc2ccco2)no1	none
COC(=O)c1ccc(NC(=O)C(=O)N2CCN(C(=S)Nc3ccccc3OC)CC2)cc1	Pf growth 96h inconclusive
COc1cc(OC)cc(C(=O)NCC2CCCN(C(=O)c3csc(C(C)C)n3)C2)c1 (centres undefined)	CHX counter 21.4 (no result: HCV inh)
CC(C)Oc1ccc(C2CC(=O)N(c3ccccc3)C2=O)cc1 (centres undefined)	CHX counter 19.9 (no result: Pf growth 48h)
FC(F)(F)c1nc(N2CCCC2)ncc1-c1nnnn1-c1ccc(Cl)cc1	HCV inh 10µM (no result: Pf growth 48h)
Cc1ccc(CN2CCN(Cc3cccn3-c3ccccn3)CC2CCO)o1 (centres undefined)	none
CCOC(=O)c1ccc(Cn2cnc3ccccc3c2=O)cc1	Pf growth 96h 13µM
Cc1ccsc1/C=N/NC(=O)c1cc(-c2ccncc2)nc2ccccc12	HCV inh inconclusive, Pf growth 48h inconclusive, Pf growth 96h inconclusive
CC(C)c1ccc(/C=C/C(=O)CCC(=O)O)cc1	CHX counter 43
